Measurements as given in PubChem BioAssay (NCATS).
A number with no mark means an inactive call. Records with an inconclusive call do not appear. Where a call stands in place of a potency, no number is given. The source made the active and inactive calls. Unless noted, calls follow the shape of the dose curve; as a rule, active = well fitted curve in the direction sought with a large enough effect; inconclusive = small, poorly fitted or top-dose-only effect, or another doubt; inactive = no such curve, though single readings can be large; an effect the other way counts as inactive or inconclusive.

Legend:
[1] = KB-8-5-11 P-gp reporter qHTS against the NCATS DSHEA and TCM libraries (AID 1919977)
Outline: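 P-gp-overexpressing KB-8-5-11 cells were screened in colchicine-free medium at 500 cells/well, as a titration series. Cells were exposed for 72 h at 37C. Viability was read by CellTiter-Glo luminescence after 30 min at room temperature.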

[2] = biological target: Cytochrome P450 3A4 (Homo sapiens) (UniProt P08684); assay: qHTS Assay for Inhibitors and Substrates of Cytochrome P450 3A4 (AID 884); also: series mostly up to about 57 µM; nearly all actives have a fitted effect of over 50% in size
Outline: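 Luminescent readout of luciferin produced by CYP3A4 (20 nM) dealkylation of Luciferin-PPXE, 25 uM (its KM). NADPH-driven reaction ran 60 min at RT after 10 min compound preincubation; data scaled to 57 uM ketoconazole as 100% inhibition.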

[3] = MultiTox-Fluor Cytotoxicity Assay - LYMP1-001 - Live Cells (AID 947)
[4] = Cell Viability - LYMP2-015 (AID 971);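 also: cells exposed to compound for 24 h; nearly all actives have a fitted effect of over 55% in size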
Outline: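 AC50 values reflect Hill-model fits of ATP-based luminescence (CellTiter-Glo) from a human lymphoblastoid line, 2500 cells/well, treated 24 hr at 37 C.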

[5] = Cell Viability - LYMP1-002 - Assay at 40 hr (AID 994); also: nearly all actives have a fitted effect of over 60% in size
Outline: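 Concentration-dependent ATP loss after 40 hr treatment at 37 C defined toxicity; AC50 values were obtained by fitting the standard Hill equation.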

[6] = biological target: Bile acid receptor (Homo sapiens) (UniProt Q96RI1); assay: qHTS assay for small molecule antagonists of farnesoid X receptor signaling (AID 588526; calls by dose curve)
Outline: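 Beta-lactamase reporter antagonist mode: HEK293T FXR-UAS-bla cells, titrated compound, CDCA stimulation, 16 h 37 C, CCF4 dye 2 h RT. Data normalized to CDCA 50 uM and DMSO; Hill-fit IC50.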

[7] = biological target: Glucocorticoid receptor (Homo sapiens) (UniProt P04150); assay: qHTS assay for small molecule agonists of glucocorticoid receptor signaling (AID 588532; active = well fitted curve in the direction sought with a large enough effect in the signal ratio, with a control signal flat; the % refers to the signal ratio); conditions: HeLa MMTV-bla, beta-lactamase ratio, agonist, 18 h; hits give high values; percent of dexamethasone control, DMSO zero
Outline: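 Quantitative HTS using CellSensor MMTV-bla HeLa cells in charcoal/dextran-treated serum; compounds tested up to 92 uM. After 18 h at 37 C, CCF4 dye reported reporter induction.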

[8] = biological target: Vitamin D3 receptor (Homo sapiens) (UniProt P11473); assay: qHTS assay for small molecule antagonists of vitamin D receptor signaling (AID 588541; calls by dose curve;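 also: receptor activated by calcitriol during compound treatment; series mostly up to about 77 µM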)
Outline: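 Antagonist-mode beta-lactamase reporter assay: HEK293T VDR-UAS-bla cells were exposed to titrated compound alongside 1-alpha,25-dihydroxyvitamin D3 at 3 nM final for 16 h. Values were normalized to the 50 nM agonist control and DMSO basal, with IC50 and efficacy from Hill equation fits.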

[9] = biological target: Vitamin D3 receptor (Homo sapiens) (UniProt P11473); assay: qHTS assay for small molecule agonists of vitamin D receptor signaling (AID 588543; calls by dose curve)
Outline: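 VDR-UAS-bla HEK293T cells, 2000/well, 2% charcoal-stripped FBS; compound titration 16 h at 37 C; CCF4 beta-lactamase ratio read. Normalized to 50 nM 1-alpha,25-dihydroxyvitamin D3 (100%) and DMSO; Hill fit gives EC50, efficacy.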

[10] = qHTS assay for small molecule agonists of the antioxidant response element (ARE) signaling pathway (AID 651741; active = well fitted activation curve with a large enough effect in the signal ratio; the % refers to the signal ratio)
Outline: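 Agonist activity is measured as ARE-driven beta-lactamase expression in a stable HepG2 reporter line, using 16 h compound treatment at 37 C and a FRET substrate fluorescence readout after 2 h.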

[11] = qHTS assay for small molecule activators of the p53 signaling pathway (AID 651743; active = well fitted activation curve with a large enough effect in the signal ratio, not every such curve was filed as active; the % refers to the signal ratio; also: series mostly up to about 92 µM); conditions: HCT-116 p53RE-bla, beta-lactamase FRET ratio, 16 h; activation: hits give high values
Outline: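 A beta-lactamase reporter under p53 response element control, stably carried by HCT-116 cells, reported pathway activation. Test compounds were applied for 16 hours at 37 C, and fluorescence was measured 2 hours after adding the B/G FRET substrate.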

[12] = qHTS assay for small molecule activators of the nuclear factor-kappa B (NF-kB) signaling pathway (AID 651749; active = well fitted activation curve with a large enough effect in the signal ratio; the % refers to the signal ratio; also: series mostly up to about 77 µM); conditions: NF-kB-bla ME-180 cells, beta-lactamase FRET ratio, 16 h; activation: hits give high values
Outline: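 FRET-based beta-lactamase detection in ME-180 cells reports NF-kB response-element-driven transcription following overnight (16 hr) compound treatment.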

[13] = biological target: Nuclear receptor subfamily 1 group I member 2 (Rattus norvegicus) (UniProt Q9R1A7); assay: qHTS assay for small molecule activators of the rat pregnane X receptor (rPXR) signaling pathway (AID 651751; call rule not given here); conditions: rPXR reporter cells, luciferase (One-Glo), 24 h
[14] = qHTS assay for small molecule activators of the human pregnane X receptor (PXR) signaling pathway (AID 720659; call rule not given here)

Sequence of Vitamin D3 receptor (Homo sapiens) (P11473 whole entry, looked up): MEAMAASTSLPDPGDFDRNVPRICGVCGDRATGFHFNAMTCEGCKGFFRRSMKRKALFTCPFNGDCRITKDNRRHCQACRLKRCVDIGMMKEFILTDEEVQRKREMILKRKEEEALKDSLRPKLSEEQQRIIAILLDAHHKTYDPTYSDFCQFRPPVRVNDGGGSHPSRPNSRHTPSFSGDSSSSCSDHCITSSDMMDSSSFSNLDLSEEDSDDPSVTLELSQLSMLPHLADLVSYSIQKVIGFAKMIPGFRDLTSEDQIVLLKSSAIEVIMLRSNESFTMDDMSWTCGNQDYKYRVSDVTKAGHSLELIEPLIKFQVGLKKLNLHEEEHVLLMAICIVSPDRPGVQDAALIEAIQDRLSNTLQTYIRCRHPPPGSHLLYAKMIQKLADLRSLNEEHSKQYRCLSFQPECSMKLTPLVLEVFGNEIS
Sequence of Bile acid receptor (Homo sapiens) (Q96RI1 whole entry, looked up): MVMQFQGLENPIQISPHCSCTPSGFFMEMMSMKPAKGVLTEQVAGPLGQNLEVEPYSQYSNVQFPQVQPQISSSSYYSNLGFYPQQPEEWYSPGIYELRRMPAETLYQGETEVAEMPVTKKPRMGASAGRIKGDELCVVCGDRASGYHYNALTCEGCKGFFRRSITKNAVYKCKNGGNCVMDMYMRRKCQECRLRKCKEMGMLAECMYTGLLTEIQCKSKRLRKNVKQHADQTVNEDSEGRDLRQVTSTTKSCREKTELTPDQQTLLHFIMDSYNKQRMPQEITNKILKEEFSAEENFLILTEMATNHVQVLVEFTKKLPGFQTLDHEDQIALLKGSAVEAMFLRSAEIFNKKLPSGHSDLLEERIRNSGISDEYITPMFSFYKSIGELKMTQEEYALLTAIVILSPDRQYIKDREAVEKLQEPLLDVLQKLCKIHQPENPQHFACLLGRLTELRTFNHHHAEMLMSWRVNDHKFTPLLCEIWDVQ
Sequence of Cytochrome P450 3A4 (Homo sapiens) (P08684 whole entry, looked up): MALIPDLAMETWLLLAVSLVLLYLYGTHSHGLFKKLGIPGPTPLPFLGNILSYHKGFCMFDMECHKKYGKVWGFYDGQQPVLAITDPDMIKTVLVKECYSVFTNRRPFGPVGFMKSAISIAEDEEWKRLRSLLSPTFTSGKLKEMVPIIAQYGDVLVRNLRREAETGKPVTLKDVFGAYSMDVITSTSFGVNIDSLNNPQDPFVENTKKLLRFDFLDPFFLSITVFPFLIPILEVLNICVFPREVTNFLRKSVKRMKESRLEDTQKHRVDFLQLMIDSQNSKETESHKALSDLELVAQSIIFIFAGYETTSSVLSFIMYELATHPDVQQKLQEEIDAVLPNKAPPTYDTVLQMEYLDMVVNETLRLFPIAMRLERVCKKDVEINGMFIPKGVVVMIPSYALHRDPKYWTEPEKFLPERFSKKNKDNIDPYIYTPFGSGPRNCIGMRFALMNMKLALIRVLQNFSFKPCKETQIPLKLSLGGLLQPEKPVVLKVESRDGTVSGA
Sequence of Glucocorticoid receptor (Homo sapiens) (P04150 whole entry, looked up): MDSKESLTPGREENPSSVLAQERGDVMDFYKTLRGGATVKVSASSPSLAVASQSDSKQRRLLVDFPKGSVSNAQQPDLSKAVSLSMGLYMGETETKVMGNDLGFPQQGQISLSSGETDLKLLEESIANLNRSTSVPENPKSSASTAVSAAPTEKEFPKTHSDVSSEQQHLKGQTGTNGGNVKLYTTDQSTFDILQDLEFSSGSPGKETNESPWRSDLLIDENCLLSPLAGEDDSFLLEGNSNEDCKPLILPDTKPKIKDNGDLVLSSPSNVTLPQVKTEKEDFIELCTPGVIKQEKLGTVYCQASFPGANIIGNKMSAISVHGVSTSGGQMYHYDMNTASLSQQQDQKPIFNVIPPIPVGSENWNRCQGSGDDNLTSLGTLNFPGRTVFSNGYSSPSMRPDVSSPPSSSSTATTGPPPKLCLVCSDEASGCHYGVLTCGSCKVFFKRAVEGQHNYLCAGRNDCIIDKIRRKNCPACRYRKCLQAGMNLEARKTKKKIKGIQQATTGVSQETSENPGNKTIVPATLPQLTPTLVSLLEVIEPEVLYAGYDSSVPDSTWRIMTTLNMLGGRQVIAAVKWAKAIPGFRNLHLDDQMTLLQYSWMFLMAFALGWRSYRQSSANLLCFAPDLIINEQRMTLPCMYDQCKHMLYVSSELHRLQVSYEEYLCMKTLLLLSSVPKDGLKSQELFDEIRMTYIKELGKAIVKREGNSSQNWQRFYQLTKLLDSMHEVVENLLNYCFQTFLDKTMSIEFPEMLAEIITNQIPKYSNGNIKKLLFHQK
Sequence of Nuclear receptor subfamily 1 group I member 2 (Rattus norvegicus) (Q9R1A7 whole entry, looked up): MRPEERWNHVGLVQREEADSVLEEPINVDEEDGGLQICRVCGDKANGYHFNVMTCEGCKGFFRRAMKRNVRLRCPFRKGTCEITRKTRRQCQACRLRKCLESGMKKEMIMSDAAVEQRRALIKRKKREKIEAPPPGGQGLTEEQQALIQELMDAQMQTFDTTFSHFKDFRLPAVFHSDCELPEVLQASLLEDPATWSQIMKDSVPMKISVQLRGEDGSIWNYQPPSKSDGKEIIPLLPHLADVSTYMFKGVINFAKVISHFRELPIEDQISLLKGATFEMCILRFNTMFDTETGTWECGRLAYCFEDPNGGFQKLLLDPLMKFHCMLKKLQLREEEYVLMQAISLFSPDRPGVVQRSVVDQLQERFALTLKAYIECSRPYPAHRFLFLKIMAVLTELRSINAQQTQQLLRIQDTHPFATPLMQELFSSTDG

OCCc1ccc(O)cc1
Potency [1]: inactive

CC/C=C\C/C=C\C/C=C\C/C=C\CCCCC(=O)O
activity change, negative = inhibition [1]: -0.921% [at 3.26 µM]

O=C(O[C@@H]1Cc2c(O)cc(O)cc2O[C@H]1c1cc(O)c(O)c(O)c1)c1cc(O)c(O)c(O)c1
Potency [1]: inactive

C=C1C[C@]23CC[C@H]4[C@@](C)(CCC[C@@]4(C)C(=O)O)[C@@H]2CC[C@@]1(O[C@@H]1O[C@H](CO)[C@@H](O)[C@H](O)[C@H]1O[C@@H]1O[C@H](CO)[C@@H](O)[C@H](O)[C@H]1O)C3
Potency [1]: inactive

CC(C)[C@H](C)CC[C@@H](C)[C@H]1CC[C@H]2[C@@H]3CC=C4C[C@@H](O)CC[C@]4(C)[C@H]3CC[C@]12C
Potency [1]: inactive

CCCCCCCCCCCC(=O)O
Potency [1]: inactive

CCN(CC)c1ccccc1
Potency [2]: inactive
Potency [3]: inactive
Potency [4]: inactive
Potency [5]: inactive
outcome [6]: inactive
activation [7]: -4.16%
outcome [8]: inactive
outcome [9]: inactive
Potency [10]: inactive
activation [11]: 0.724%
activation [12]: -0.976%
max response [13]: -0.145%
outcome [14]: inactive

CC1=CCC2CC1C2(C)C (centres undefined)
Potency [1]: inactive

CC1(C)CC[C@]2(C(=O)O)CC[C@]3(C)C(=CCC4[C@@]5(C)CC[C@@H](O)C(C)(C)C5CC[C@]43C)C2C1 (some centres undefined)
Potency [1]: inactive

CCCCCCCC/C=C\CCCCCCCCCCCC(=O)O
Potency [1]: inactive

CC/C=C\C/C=C\C/C=C\C/C=C\C/C=C\CCCCCC(=O)O
activity change, negative = inhibition [1]: 8.8% [at 3.26 µM]

COc1ccc(C(=O)O)cc1
Potency [1]: inactive

O=S(=O)(O)O
Potency [1]: inactive

CC1=C2[C@H]([C@@H](C)CC[C@@H]2/C=C(\C)C(=O)O)[C@@H](O)C1
Potency [1]: inactive

CCCCCC(=O)O
Potency [1]: inactive

CC1=CC[C@H](C(C)C)C=C1
Potency [1]: inactive

CN(CC(=O)O)C(=N)N
Potency [1]: inactive

CC(C)=CCC[C@](C)(O)[C@H]1CC[C@]2(C)[C@@H]1[C@H](O)CC1[C@@]3(C)CC[C@H](O)C(C)(C)[C@@H]3[C@@H](O[C@@H]3O[C@H](CO)[C@@H](O)[C@H](O)[C@H]3O[C@@H]3O[C@H](CO)[C@@H](O)[C@H](O)[C@H]3O)C[C@]12C (some centres undefined)
Potency [1]: inactive

Oc1cc(O)c2c(c1)OC(c1ccc(O)c(O)c1)C(O)C2 (centres undefined)
Potency [1]: inactive

OCC1=C[C@@H](O)[C@@H]2C=CO[C@@H](OC3O[C@H](CO)[C@@H](O)[C@H](O)[C@H]3O)[C@H]12 (some centres undefined)
Potency [1]: inactive

C=C1CC[C@H]2C[C@@H]1C2(C)C
Potency [1]: inactive

CC1CC[C@]2(C(=O)O)CC[C@]3(C(=O)O)C(=CCC4[C@@]5(C)CC[C@H](OC6OC(C)C(O)C(OC7OC(CO)C(O)C(O)C7O)C6O)C(C)(C)C5CC[C@]43C)C2C1C (some centres undefined)
Potency [1]: inactive
